According to PubChem BioAssay (NCATS):
Values joined by “and” are separate entries in the source; they are usually repeats but may differ in a detail not shown here. Equal entries are not always repeated. Records with an inconclusive call do not appear. Active and inactive are the calls of the source. Unless noted, the call rests on the fitted dose curve.

What was measured:
[1] = target: Glucocorticoid receptor (Homo sapiens) (UniProt P04150); test: GR-GFP Redistribution (AID 450;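 active means compounds whose dose series gives a full or clear partial fitted curve of increased nuclear translocation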; further: potency means the concentration at half of the fitted maximal effect); settings: U2OS GR-GFP nuclear translocation, laser cytometry, 2 h
Chain of Glucocorticoid receptor (Homo sapiens) (P04150 whole entry, looked up, the tested form may be a part): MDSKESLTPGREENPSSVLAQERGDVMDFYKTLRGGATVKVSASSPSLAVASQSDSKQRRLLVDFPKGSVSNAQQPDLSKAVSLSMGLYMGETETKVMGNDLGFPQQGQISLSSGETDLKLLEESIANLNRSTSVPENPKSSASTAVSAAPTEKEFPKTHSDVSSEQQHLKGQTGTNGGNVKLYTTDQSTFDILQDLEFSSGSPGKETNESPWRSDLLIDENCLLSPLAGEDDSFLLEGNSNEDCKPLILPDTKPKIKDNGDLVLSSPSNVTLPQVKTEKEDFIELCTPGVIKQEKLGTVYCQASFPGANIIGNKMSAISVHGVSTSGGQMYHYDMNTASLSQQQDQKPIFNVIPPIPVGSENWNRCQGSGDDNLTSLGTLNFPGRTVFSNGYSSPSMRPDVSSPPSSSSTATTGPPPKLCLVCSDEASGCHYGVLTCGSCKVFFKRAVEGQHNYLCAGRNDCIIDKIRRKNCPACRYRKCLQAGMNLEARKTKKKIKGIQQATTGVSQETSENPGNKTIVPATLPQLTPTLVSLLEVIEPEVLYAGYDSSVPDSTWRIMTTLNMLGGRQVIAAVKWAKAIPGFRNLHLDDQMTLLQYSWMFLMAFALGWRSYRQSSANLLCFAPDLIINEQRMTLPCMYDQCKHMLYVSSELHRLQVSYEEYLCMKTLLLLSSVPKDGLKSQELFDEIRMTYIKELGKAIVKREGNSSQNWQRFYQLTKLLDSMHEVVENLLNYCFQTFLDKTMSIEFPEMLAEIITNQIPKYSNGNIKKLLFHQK

[2] = target: Glucocorticoid receptor (Homo sapiens) (UniProt P04150); test: GR-EFC Redistribution (AID 451); settings: CHO-K1 GR-EFC translocation, beta-gal luminescence, 2 h; further: potency means the concentration at half of the fitted maximal effect
How it was run: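 CHO-K1 cells stably expressing nuclear-localized β-gal enzyme acceptor and GR fused C-terminally to the enzyme donor fragment; ligand-driven nuclear translocation restores β-gal by complementation. Compounds titrated up to 46 uM final, 2 h at 37 °C; luminescence read.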

[3] = target: Mitogen-activated protein kinase 10 (Mus musculus) (UniProt Q61831); test: JNK3 AlphaScreen Assay (AID 530; active means well fitted curve in either direction with a large enough effect, not every such curve was filed as active;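 further: kinase came from lysate of stimulated human HepG2 cells; signal reports phosphorylation of biotinylated GST-cJun 1-79 at Ser73 with 10 µM ATP; on the % scale 0 is the no-effect control and ±100 the full control effect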); settings: JNK3 lysate, c-Jun phosphorylation; series mostly up to 57.1 µM
How it was run: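 JNK3 came from HepG2 lysates pre-activated with IL-1beta and TNF-alpha and phosphorylated biotinylated GST-cJun (1-79) at 10 uM ATP, pH 7.6, room temperature. Compounds were titrated. AlphaScreen signal used anti-phospho-cJun (Ser73) antibody.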

[4] = target: 3',5'-cyclic-AMP phosphodiesterase 4B (Homo sapiens) (UniProt Q07343); test: qHTS Assay for Inhibitors of PDE-IV (AID 607; active means well fitted activation curve with a large enough effect in the main read-out, with a control signal flat, not every such curve was filed as active; further: % of control where 0% means no effect); settings: HEK293 ACTOne CNG channel cells, membrane potential fluorescence; series mostly up to 22.9 µM
Chain of 3',5'-cyclic-AMP phosphodiesterase 4B (Homo sapiens) (Q07343 whole entry, looked up): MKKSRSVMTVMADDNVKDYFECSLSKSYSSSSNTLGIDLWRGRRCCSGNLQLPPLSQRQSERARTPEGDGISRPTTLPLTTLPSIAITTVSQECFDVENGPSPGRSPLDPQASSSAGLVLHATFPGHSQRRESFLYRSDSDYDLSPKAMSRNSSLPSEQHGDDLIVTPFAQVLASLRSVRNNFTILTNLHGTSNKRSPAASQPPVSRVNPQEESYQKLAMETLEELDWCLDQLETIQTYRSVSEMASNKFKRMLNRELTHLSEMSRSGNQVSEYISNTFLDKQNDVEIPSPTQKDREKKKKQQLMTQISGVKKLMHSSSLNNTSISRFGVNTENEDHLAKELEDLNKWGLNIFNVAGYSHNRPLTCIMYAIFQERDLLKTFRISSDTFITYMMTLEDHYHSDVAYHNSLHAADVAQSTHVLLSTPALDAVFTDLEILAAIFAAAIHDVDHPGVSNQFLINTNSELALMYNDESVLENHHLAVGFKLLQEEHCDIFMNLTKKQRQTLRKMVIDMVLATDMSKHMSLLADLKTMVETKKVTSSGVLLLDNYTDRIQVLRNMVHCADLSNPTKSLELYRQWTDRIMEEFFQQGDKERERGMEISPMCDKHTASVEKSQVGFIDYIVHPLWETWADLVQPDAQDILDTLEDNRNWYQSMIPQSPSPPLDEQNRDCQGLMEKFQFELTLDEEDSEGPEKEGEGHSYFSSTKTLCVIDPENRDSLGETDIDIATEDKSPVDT
How it was run: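 HEK293 ACTOne cells with CNG channel (1000/well), endogenous PDE4; membrane potential dye, compounds up to 22.9 uM final. Fluorescence Ex 535/Em 590; RO 20-1724 (100 uM final) as reference.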

[5] = Primary qHTS for inhibitors of SARS-S pseudo-typed particle cell entry (AID 1479145); settings: SARS-S pseudotyped particle cell entry, luciferase reporter; series mostly up to 57.1 µM; further: nearly all actives have a fitted effect of over 45% in size; further: potency means the concentration at half of the fitted maximal effect
[6] = Primary qHTS for Huh7 cytotoxicity: counterscreen for inhibitors of MERS-S pseudotyped particle cell entry (AID 1479147); settings: cell viability read-out; series mostly up to 57.1 µM
[7] = Primary qHTS for Vero E6 cytotoxicity: counterscreen for inhibitors of SARS-S pseudo-typed particle cell entry (AID 1479150); settings: cell viability; series mostly up to 57.1 µM
[8] = VSVG counterscreen qHTS to identify inhibitors of SARS-CoV-2 cell entry (AID 1645847); settings: VSV-G pseudotyped particle entry, luciferase; series mostly up to 57.2 µM; further: potency means the concentration at half of the fitted maximal effect; nearly all actives have a fitted effect of over 65% in size
How it was run: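 Luminescence from a luciferase reporter, normalised to bald particle and VSV-G pseudotyped particle wells, is the read-out. Cells are HEK293 expressing human ACE2, exposed to compound 1 h before a 48 h particle infection at 37 °C.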

[9] = Primary qHTS for inhibitors of MERS-S pseudo-typed particle cell entry (AID 1479149); settings: MERS-S pseudotyped particle entry, luciferase; series mostly up to 57.1 µM; further: nearly all actives have a fitted effect of over 60% in size
[10] = AP1 Signaling Pathway (AID 357; active means well fitted curve in either direction with a large enough effect, not every such curve was filed as active; further: on the % scale 0 is the no-effect control and ±100 the full control effect); settings: ME-180 AP-1-bla reporter, EGF-induced, beta-lactamase ratio, 5 h; series mostly up to 17.2 µM
How it was run: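 Titration-series screen for positive or negative modulators of EC50 EGF-induced signaling in ME-180 cells carrying an AP-1-driven beta-lactamase reporter. After 5 hours at 37 degrees Celsius, CCF4 460nm/530nm emission ratio gave %Activity; AC50 values derived.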

[11] = NFAT Signaling Pathway (AID 444; active means well fitted curve in either direction with a large enough effect, not every such curve was filed as active;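 further: carbachol stimulus at about its EC50 of 1 µM final; on the % scale 0 is the no-effect control and ±100 the full control effect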); settings: Jurkat NFAT-bla M1, carbachol, beta-lactamase ratio, 5 h
How it was run: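 Jurkat cells carrying an NFAT-driven β-lactamase reporter and co-transfected muscarinic M1 receptor were treated with compound plus carbachol (1 uM final, an EC50 level) for 5 h at 37 °C. CCF4 loading followed for 1 h at RT; 460/530 nm ratio gave %activity.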

[12] = Stat Signaling Pathway (AID 446; active means well fitted curve in either direction with a large enough effect, not every such curve was filed as active;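 further: ME-180 cervical cancer cells given 40 pM IL-6 alongside compound; SIE-controlled beta-lactamase reporter measured as 460/530 nm FRET emission ratio; on the % scale 0 is the no-effect control and ±100 the full control effect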); settings: ME-180 SIE beta-lactamase reporter, IL-6 stimulated, 5 h; series mostly up to 17.2 µM
How it was run: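 ME-180 cells carrying a SIE-driven beta-lactamase reporter are stimulated with 40 pM IL-6 for 5 h at 37C in the presence of compound. The 460/530 nm FRET substrate ratio is read after 2.5 h at RT. Data are normalised to 300 pM IL-6 and to 125 nM JAK inhibitor controls.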

[13] = target: Guanine nucleotide-binding protein G(i) subunit alpha-1 (Homo sapiens) (UniProt P63096); test: qHTS Assay for Inhibitors of RGS12 GoLoco Motif Activity (Green Fluorophore) (AID 879; active means well fitted curve in the direction sought with a large enough effect; an effect the other way counts as inactive or inconclusive;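 further: 0% = labeled peptide with Gαi1 and full inhibition = labeled peptide alone without protein; negative values mean loss of peptide binding seen as reduced polarization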); settings: Galphai1/FITC-RGS12 GoLoco peptide, fluorescence polarization; series mostly up to 57.1 µM
Chain of Guanine nucleotide-binding protein G(i) subunit alpha-1 (Homo sapiens) (P63096 whole entry, looked up): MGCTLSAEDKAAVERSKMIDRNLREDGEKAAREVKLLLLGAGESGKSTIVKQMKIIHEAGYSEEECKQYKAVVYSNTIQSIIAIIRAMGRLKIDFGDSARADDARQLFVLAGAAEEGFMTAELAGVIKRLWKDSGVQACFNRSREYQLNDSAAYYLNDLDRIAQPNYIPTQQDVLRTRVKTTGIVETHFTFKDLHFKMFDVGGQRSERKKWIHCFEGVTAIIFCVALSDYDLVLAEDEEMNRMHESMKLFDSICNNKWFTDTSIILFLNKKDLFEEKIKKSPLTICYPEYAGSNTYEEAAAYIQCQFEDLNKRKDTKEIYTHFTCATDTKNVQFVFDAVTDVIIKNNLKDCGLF
How it was run: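 Fluorescence polarization assay: 50 nM Gαi1 with 10 nM FITC-labeled RGS12 GoLoco peptide in 10 mM Tris pH 7.5, 150 mM NaCl, 0.1 mM GDP, 0.05% NP40, 10 min at room temperature with compound.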

[14] = target: Pyruvate kinase PKM (Homo sapiens) (UniProt P14618); test: qHTS Assay for Activators of Human Muscle Pyruvate Kinase (AID 954; active means well fitted curve in the direction sought with a large enough effect, not every such curve was filed as active;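 further: 0% = uninhibited enzyme and -100% = no enzyme or full thiadiazolimine inhibition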); settings: purified human muscle pyruvate kinase, luciferase-coupled luminescence, 1 h; series mostly up to 57.5 µM
Chain of Pyruvate kinase PKM (Homo sapiens) (P14618 whole entry, looked up): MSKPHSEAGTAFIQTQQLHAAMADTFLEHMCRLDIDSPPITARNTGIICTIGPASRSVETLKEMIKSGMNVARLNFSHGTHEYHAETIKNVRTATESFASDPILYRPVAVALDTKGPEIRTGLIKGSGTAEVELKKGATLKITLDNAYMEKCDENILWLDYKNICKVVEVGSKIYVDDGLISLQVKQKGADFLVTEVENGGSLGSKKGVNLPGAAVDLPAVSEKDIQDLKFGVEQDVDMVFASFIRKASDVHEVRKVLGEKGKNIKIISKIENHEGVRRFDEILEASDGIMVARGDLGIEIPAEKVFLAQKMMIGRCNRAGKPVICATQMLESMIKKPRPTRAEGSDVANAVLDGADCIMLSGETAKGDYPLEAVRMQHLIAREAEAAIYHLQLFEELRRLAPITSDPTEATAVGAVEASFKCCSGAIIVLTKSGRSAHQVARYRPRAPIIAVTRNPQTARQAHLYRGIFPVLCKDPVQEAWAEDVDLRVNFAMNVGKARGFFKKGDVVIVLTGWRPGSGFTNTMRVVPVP
How it was run: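 Purified human PKM2 (0.1 nM) with 0.5 mM PEP (Km) and 0.1 mM ADP in 50 mM imidazole pH 7.2, KCl, MgCl2, 1 h at room temperature; ATP formed read by coupled luciferase luminescence. Normalized to no-enzyme/110 uM thiadiazolimine inhibition; 0.3 nM enzyme column for activation.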

[15] = target: Alpha-galactosidase (Coffea arabica) (UniProt Q42656); test: Counterscreen for Glucocerebrosidase Inhibitors: qHTS Assay for Coffee Bean alpha-Galactosidase at pH 4.5 (AID 957; active means well fitted curve in the direction sought with a large enough effect; an effect the other way counts as inactive or inconclusive;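 further: plate controls were enzyme alone for no effect and no enzyme for full effect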); settings: purified coffee bean alpha-galactosidase, fluorogenic substrate; series mostly up to 76.9 µM
Chain of Alpha-galactosidase (Coffea arabica) (Q42656 whole entry, looked up): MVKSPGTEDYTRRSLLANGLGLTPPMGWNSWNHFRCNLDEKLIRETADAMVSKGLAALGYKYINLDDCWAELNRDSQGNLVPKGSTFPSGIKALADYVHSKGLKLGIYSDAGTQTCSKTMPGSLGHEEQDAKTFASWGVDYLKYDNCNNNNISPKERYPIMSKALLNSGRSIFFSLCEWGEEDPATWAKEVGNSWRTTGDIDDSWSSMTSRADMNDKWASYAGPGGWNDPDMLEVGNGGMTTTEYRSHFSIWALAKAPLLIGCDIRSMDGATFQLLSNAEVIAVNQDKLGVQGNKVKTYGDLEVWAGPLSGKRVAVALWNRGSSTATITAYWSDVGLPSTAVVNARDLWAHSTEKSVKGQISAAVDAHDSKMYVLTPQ
How it was run: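 Green coffee bean enzyme (2 nM final) was incubated with compounds (0.7 nM to 77 uM) and 4-methylumbelliferyl alpha-D-galactopyranoside (80 uM final) in 50 mM citric acid, 0.005% Tween-20, pH 4.5, 20 min at room temperature; AC50 from Hill fits.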

[16] = target: Alpha-galactosidase A (Homo sapiens) (UniProt P06280); test: Counterscreen for Glucocerebrosidase Inhibitors: qHTS Assay for Human alpha-Galactosidase at pH 4.5 (AID 992; active means well fitted curve in the direction sought with a large enough effect; an effect the other way counts as inactive or inconclusive; further: 0% is about no effect); settings: purified enzyme, fluorogenic substrate; series mostly up to 76.9 µM
Chain of Alpha-galactosidase A (Homo sapiens) (P06280 whole entry, looked up): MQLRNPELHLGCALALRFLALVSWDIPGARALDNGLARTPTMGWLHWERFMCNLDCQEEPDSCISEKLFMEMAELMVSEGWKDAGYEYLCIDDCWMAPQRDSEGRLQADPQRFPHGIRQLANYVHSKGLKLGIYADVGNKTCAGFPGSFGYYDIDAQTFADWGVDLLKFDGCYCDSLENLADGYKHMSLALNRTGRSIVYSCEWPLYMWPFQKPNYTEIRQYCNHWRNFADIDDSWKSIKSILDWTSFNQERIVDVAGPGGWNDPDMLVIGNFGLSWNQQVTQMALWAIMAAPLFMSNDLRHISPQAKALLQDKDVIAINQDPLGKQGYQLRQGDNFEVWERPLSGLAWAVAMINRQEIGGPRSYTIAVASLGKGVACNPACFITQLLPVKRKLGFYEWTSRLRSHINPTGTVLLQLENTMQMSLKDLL
How it was run: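 Human enzyme (2 nM) with 80 uM 4-methylumbelliferyl alpha-D-galactopyranoside in 50 mM citric acid, 0.005% Tween-20, pH 4.5, 20 min at room temperature. Compounds 0.7 nM–77 uM; fluorescence Ex 365/Em 440 after pH 10 stop; AC50 from Hill fits.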

[17] = target: alpha-glucosidase (Oryza sativa, rice) (UniProt Q653V4); test: Counterscreen for Glucocerebrosidase Inhibitors: qHTS Assay for Rice alpha-Glucosidase at pH 5.0 (AID 997; active means well fitted curve in the direction sought with a large enough effect; an effect the other way counts as inactive or inconclusive;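 further: 0% = full activity with enzyme and -100% = basal without enzyme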); settings: rice alpha-glucosidase enzyme activity; series mostly up to 76.9 µM
How it was run: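 Rice alpha-glucosidase (4 nM final) with 400 uM 4-methylumbelliferyl-alpha-D-glucopyranoside in citrate buffer pH 5.0, 20 min at room temperature, stopped at pH 10; fluorescence 365/440 nm, compounds 0.7 nM–77 uM, AC50 from Hill fits.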

[18] = target: Ubiquitin carboxyl-terminal hydrolase 1 (Homo sapiens) (UniProt O94782); test: Inhibitors of USP1/UAF1: Pilot qHTS (AID 504865; active means well fitted curve in the direction sought with a large enough effect; an effect the other way counts as inactive or inconclusive;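 further: rhodamine fluorescence freed from ubiquitin-rhodamine substrate followed over time; top concentration of the series differs between compounds; on the % scale 0 is the no-effect control and ±100 the full control effect; nearly all actives have a fitted effect of over 35% in size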); settings: purified USP1/UAF1, Ub-rhodamine cleavage fluorescence; series mostly up to 114 µM
Chain of Ubiquitin carboxyl-terminal hydrolase 1 (Homo sapiens) (O94782 whole entry, looked up): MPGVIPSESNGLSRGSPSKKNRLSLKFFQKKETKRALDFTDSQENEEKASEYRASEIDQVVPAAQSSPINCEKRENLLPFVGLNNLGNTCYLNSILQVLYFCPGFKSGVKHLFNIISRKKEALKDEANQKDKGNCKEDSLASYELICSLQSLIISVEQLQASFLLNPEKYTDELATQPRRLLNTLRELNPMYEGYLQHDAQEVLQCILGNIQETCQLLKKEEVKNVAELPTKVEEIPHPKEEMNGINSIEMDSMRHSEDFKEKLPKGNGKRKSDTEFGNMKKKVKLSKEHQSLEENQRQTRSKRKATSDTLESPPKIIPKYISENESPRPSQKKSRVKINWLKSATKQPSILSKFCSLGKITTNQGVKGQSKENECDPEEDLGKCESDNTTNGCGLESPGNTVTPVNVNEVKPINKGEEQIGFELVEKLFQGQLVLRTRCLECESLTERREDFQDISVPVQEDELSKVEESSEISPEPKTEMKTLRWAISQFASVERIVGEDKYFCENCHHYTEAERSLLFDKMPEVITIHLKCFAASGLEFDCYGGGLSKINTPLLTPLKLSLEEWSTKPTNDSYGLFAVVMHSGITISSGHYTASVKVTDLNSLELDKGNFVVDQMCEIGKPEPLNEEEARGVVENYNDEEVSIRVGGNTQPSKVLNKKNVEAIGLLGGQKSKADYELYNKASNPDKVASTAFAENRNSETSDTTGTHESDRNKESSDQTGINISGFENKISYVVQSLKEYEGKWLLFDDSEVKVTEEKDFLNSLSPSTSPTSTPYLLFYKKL
How it was run: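 In 50mM HEPES pH 7.8 containing 0.5mM EDTA, 1mM TCEP, 0.1 mg/ml BSA and 0.01% Tween-20, 1nM USP1/UAF1 is exposed to compound for 15 min, then Ub-Rho (150nM final) is added and fluorescence is read over time.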

[19] = target: Luciferin 4-monooxygenase (Photinus pyralis) (UniProt P08659); test: Biochemical firefly luciferase enzyme assay for NPC (AID 624030; active means well fitted curve in the direction sought with a large enough effect; an effect the other way counts as inactive or inconclusive;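 further: purified P. pyralis luciferase at 10 nM with luciferin and ATP substrate; 0% = DMSO and -100% = full luciferase inhibition by PTC124 control; nearly all actives have a fitted effect of over 70% in size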); settings: purified P. pyralis luciferase, luminescence, 5 min; series mostly up to 58.6 µM
Chain of Luciferin 4-monooxygenase (Photinus pyralis) (P08659 whole entry, looked up): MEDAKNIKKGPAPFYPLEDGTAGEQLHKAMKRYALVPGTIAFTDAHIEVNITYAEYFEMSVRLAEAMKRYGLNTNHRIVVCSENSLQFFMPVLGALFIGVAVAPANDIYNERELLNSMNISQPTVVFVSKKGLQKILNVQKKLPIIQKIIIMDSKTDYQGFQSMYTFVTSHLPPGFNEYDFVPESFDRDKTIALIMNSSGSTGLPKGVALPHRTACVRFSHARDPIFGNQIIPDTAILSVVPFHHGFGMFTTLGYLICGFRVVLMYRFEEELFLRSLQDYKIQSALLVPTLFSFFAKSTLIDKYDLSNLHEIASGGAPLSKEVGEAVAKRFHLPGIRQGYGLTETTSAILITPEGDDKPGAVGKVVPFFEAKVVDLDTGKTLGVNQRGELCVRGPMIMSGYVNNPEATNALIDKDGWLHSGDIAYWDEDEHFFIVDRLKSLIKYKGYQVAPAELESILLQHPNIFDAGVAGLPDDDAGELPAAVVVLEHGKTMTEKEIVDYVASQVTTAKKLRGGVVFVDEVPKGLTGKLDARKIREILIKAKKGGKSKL
How it was run: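 Counter-screen for direct inhibition of the luciferase enzyme by approved-drug library compounds, run at 10 nM enzyme in 50 mM Tris acetate (final). Luminescence was read within 5 min of enzyme-buffer addition and normalized to PTC124 versus DMSO (0%).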

CN(C)[C@@H]1C(=O)C(C(N)=O)=C(O)[C@]2(O)C(=O)C3=C(O)c4c(O)cccc4[C@@](C)(O)[C@@H]3C[C@@H]12
inactive: Potency [1] > 46 µM | Potency [2] > 46 µM | outcome [3] | Potency [4]

Cc1c(N)nc([C@H](CC(N)=O)NC[C@@H](N)C(N)=O)nc1C(=O)N[C@H](C(=O)N[C@@H](C)[C@H](O)[C@@H](C)C(=O)N[C@@H](C(=O)NCCc1nc(-c2nc(C(=O)NCCC[S+](C)C)cs2)cs1)[C@@H](C)O)C(O[C@H]1O[C@H](CO)[C@H](O)[C@@H](O)[C@H]1O[C@H]1O[C@H](CO)[C@@H](O)[C@H](OC(N)=O)[C@@H]1O)c1cnc[nH]1 (some centres undefined)
active: Potency [5] 14.1 µM | Potency [8] 0.0341 µM
inactive: Potency [6] | Potency [7]

CC(C)[C@]12O[C@H]1[C@@H]1O[C@@]13[C@@]1(C)CCC4=C(COC4=O)[C@@H]1C[C@@H]1O[C@@]13C2=O
active: Potency [8] 0.341 µM

C/C=C(\C)C(=O)N[C@@H](c1ccccc1)[C@@H](O)C(=O)O[C@H]1C[C@@]2(O)[C@@H](OC(=O)c3ccccc3)[C@@H]3[C@]4(OC(C)=O)CO[C@@H]4C[C@H](O)[C@@]3(C)C(=O)[C@H](OC(C)=O)C(=C1C)C2(C)C
active: Potency [8] 0.108 µM

C=C(C)[C@@H]1CCC(C)=C[C@H]1c1c(O)cc(CCCCC)cc1O
inactive: Potency [6] | Potency [9] | Potency [7]
active: Potency [8] 24.1 µM

CC(C)(O)/C=C\C(=O)[C@](C)(O)[C@H]1[C@H](O)C[C@]2(C)[C@@H]3CC=C4[C@@H](C=C(O)C(=O)C4(C)C)[C@]3(C)C(=O)C[C@@]12C
inactive: Potency [2] > 9.22 µM | activity change, negative = inhibition [3] 2.97% [at 11.4 µM] | Potency [4]

CO[C@H]1CCC(O[C@H]2C[C@H]([C@]3(C)CC[C@]4(C[C@H](O)[C@@H](C)[C@@H]([C@@H](C)/C=C(\C)C(=O)[C@H](C)C[C@H](C)C(=O)O)O4)O3)O[C@]3(O[C@@H]([C@H]4O[C@@](O)(CO)[C@H](C)C[C@@H]4C)C[C@@H]3C)[C@@H]2C)O[C@@H]1C (some centres undefined)
active: Potency [8] 0.607 µM

NNCc1cccc(O)c1
inactive: outcome [10] | activity change, negative = inhibition ([11]; at 38 µM (top of the series)) -15.7% | outcome [12] | Potency [1] > 46 µM | Potency [2] > 46 µM | outcome [3] | outcome [13] | outcome [14] | outcome [15] | outcome [16] | outcome [17]

CCCCN1C2CCC1CC(OC(c1ccc(F)cc1)c1ccc(F)cc1)C2 (centres undefined)
inactive: outcome [13] | outcome [14] | outcome [15] | outcome [16] | outcome [17]

CCOC(=O)[C@H](C)C[C@@H](Cc1ccc(-c2ccccc2)cc1)NC(=O)CCC(=O)O
inactive: Potency [5] | Potency [6] | Potency [9] | Potency [7]

O=C(OC1C[C@@H]2CC3C[C@@H](C1)N2CC3=O)c1c[nH]c2ccccc12 (some centres undefined)
inactive: Potency [5] | Potency [6] | Potency [9] | Potency [7]

C[C@H]1OC[C@@H](C[N+](C)(C)C)O1
active: activity change, negative = inhibition ([11]; at 17.2 µM (top of the series)) 147% [activator]
inactive: outcome [10] | outcome [12] | Potency [1] > 46 µM and > 20.6 µM | Potency [2] > 46 µM | outcome [13] | outcome [14] | outcome [15] | outcome [16] | outcome [17]

CCN(CC)C(=O)N[C@@H]1C[C@@H]2c3cccc4[nH]cc(c34)C[C@H]2N(C)C1
inactive: Potency [18] | Potency [19]

Cc1cc(/C=C/C#N)cc(C)c1Nc1ccnc(Nc2ccc(C#N)cc2)n1
active: Potency [5] 22.4 µM

C#CCN(C)C(C)Cc1ccccc1 (centres undefined)
inactive: outcome [10] | activity change, negative = inhibition ([11]; at 17.2 µM (top of the series)) -4.45% | outcome [12] | Potency [1] > 20.6 µM
